In PubChem BioAssay (NCI):
The panel holds about 83,000 compounds, 20% with a hit somewhere; the sample as a whole holds those more often.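 Single-dose data. Exposure time 48 hours. Values below 10 considered active.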 Activity calls are given as the source filed them.

Each molecule was assayed on OVCAR-3 ovarian (assay: NCI-60 one-dose screen, 48 h (100 = growth as untreated, 0 = no growth, -100 = all killed)). Details: 10 µM unless noted.

| Compound | growth |
| --- | --- |
| CC1OC(n2c3ccccc3c3c4c(c5c6ccccc6[nH]c5c32)C(=O)N(CCN[C@H]2CCC[C@@H]2N)C4=O)CC(O)C1O (stereo partly specified) | 52.7% (inactive) |
| Oc1ccc(-c2nnc3c4[nH]ccc4ncn23)cc1 | 107% (inactive) |
| Nc1c(Br)cc2c(c1Br)Cc1cc(Cl)ccc1-2 | 104% (inactive) |
| C#C[C@]1(O)CC[C@H]2[C@@H]3CC=C4c5sc(-c6cccc(Br)c6)nc5CC[C@]4(C)[C@H]3CC[C@@]21C | 101% (inactive) |
| O=C1NN(C(=O)c2ccccc2)C(c2ccc(Cl)c(Cl)c2)=C/C1=C\c1ccccc1[N+](=O)[O-] | 15.9% [6.75 µM] (inactive) |
| NS(=O)(=O)c1ccc(CCn2c(SCC(=O)N/N=C/c3cc4ccccc4[nH]3)nc3ccccc3c2=O)cc1 | 68.6% (inactive) |
| CC(C)CC(=O)C(CCc1ccccn1)C(C)C (stereo unspecified) | 118% (inactive) |
| Cc1cc(C#Cc2ccc(C(C)(C)C)cc2)ccc1-n1c(/C=C/c2c(Cl)cccc2Cl)nc2ccccc2c1=O | 94.3% (inactive) |
| CCOC(=O)c1ccc(NC(=O)CSC(N)=O)cc1 | 109% (inactive) |
| CCOCCNc1ccc(S(=O)(=O)c2ccc(N)cc2)cc1N | 100% (inactive) |
| CC(=O)O[C@@H]1CC2C(C)(C)CCCC2(C)C2=C1C(=O)C(C(C)C)=CC2=O (stereo partly specified) | 0.0354% (active) |
| CCN(CC)CCCC(C)Nc1c(-c2ccccc2)cnc2cc(Cl)ccc12 (stereo unspecified) | 82.4% (inactive) |
| COc1ccc(CNc2c3ccccc3nc3ccccc23)cc1F | 52.2% (inactive) |
| Clc1ccc(-c2cnc3c(-c4ccnc(N5CCNCC5)c4)cnn3c2)cc1 | -14.6% (active) |
| CN(C)N1C(=O)c2c(Cl)c(Cl)c(Cl)c(Cl)c2C1=O | 122% (inactive) |
| O=C(Nc1ccc(Cl)cc1)c1cc(-c2ccc(Cl)cc2)c2sc(=O)[nH]c2n1 | 1.82% (active) |
| COc1cnc2c(c1)C(=O)c1c-2n(CCCN2CCNCC2)c(=O)c2cc(Cl)ccc12 | -90.5% (active) |
| Nc1c(C(=O)C[C@@H](N)CO)ccc2c1C(=O)CCO2 | 23.5% (inactive) |
| C=C1C(=O)O[C@H]2[C@H]1CC/C(COC(=O)NCc1ccc(Cn3c(=O)sn(CCCl)c3=O)cc1)=C\CC[C@@]1(C)O[C@@H]21 | -26.2% (active) |

| Compound | growth |
| --- | --- |
| O=C1/C(=C/N2N=C(c3ccc(Cl)cc3)CC2c2ccccc2O)SC(=S)N1c1cccc(C(F)(F)F)c1 (stereo unspecified) | 54.6% (inactive) |
| COc1cnc2c(c1)C(=O)c1c-2n(CCCN2CCN(C)CC2)c(=O)c2cc(Cl)ccc12 | 68.3% (inactive) |
| C[C@H](NC(=O)c1snnc1C1CC1)c1c(F)cccc1Cl | 114% (inactive) |
| CC(C)(C)c1ccc(OC(=O)Nc2ccccc2)cc1 | 105% (inactive) |
| N/C(=N\OC(=O)c1ccccc1)C(C(=O)NOC(=O)c1ccccc1)C1CCCCC1 (stereo unspecified) | 66.9% (inactive) |
| CC(C)c1ccc2c(c1)CCC1C2CCCC1(C)NCc1ccccc1 (stereo unspecified) | 80.4% (inactive) |
| Nc1c(N)c2ccccc2c2ccccc12 | 116% (inactive) |
| O=C1/C(=C/c2cc(F)cc(F)c2)Cc2cc(F)cc(F)c21 | 94.9% (inactive) |
| CNC(=O)c1c(NC(=O)c2ccc(C(C)C)cc2)sc2c1CCC(=O)C2 | -10.8% (active) |
| COc1cc(C2CC(c3ccccc3)=NN2C=O)ccc1Oc1ccnc2cc(Cl)ccc12 (stereo unspecified) | 69.9% (inactive) |
| CO[C@H](C(=O)[C@@H](O)[C@@H](C)O)[C@@H]1Cc2cc3cc(O[C@H]4C[C@@H](O[C@H]5C[C@@H](O)[C@H](O)C(C)O5)[C@H](O)C(C)O4)c(C)c(O)c3c(O)c2C(=O)[C@H]1O[C@H]1C[C@@H](O[C@H]2C[C@@H](O[C@H]3C[C@](C)(O)C(=O)C(C)O3)[C@@H](O)C(C)O2)[C@H](O)C(C)O1 (stereo partly specified) | -12.5% (active) |
| COc1cc(-c2nc(-c3ccc(-c4nc5ccc(F)cc5[nH]4)cc3)no2)cc(OC)c1OC | 36.6% (inactive) |
| CC(=O)NC1C(O[C@H]2C[C@H]3[C@@H]4CC=C5C[C@@H](O)CC[C@]5(C)[C@H]4CC[C@]3(C)[C@H]2[C@H](C)C(=O)CCC(C)C)OCC(O)C1O (stereo partly specified) | 72% (inactive) |
| O=C(CCl)Nc1ccc2c(c1)C(=O)c1ccccc1C2=O | -87.1% (active) |
| Cc1csc(N/N=C/c2ccncc2)n1 | 112% (inactive) |
| COc1ccc(-c2cnc(-c3ccncc3-c3cccc(OC)c3)o2)cc1 | -13.1% (active) |
| C#Cc1cccc(Nc2nc3cc([N+](=O)[O-])ccc3nc2Nc2ccc(O)cc2)c1 | -26.2% (active) |
| COc1cccc(-c2nc3sccn3c2-c2ccnc(NCCN3CCCN(C)S3(=O)=O)n2)c1 | 91.2% (inactive) |

What follows are molecules tested on HS 578T breast in the same assay as above. Details: 10 µM unless noted.

| Compound | growth |
| --- | --- |
| CC1OC(n2c3ccccc3c3c4c(c5c6ccccc6[nH]c5c32)C(=O)N(CCN[C@H]2CCC[C@@H]2N)C4=O)CC(O)C1O (stereo partly specified) | 52.3% (inactive) |
| Oc1ccc(-c2nnc3c4[nH]ccc4ncn23)cc1 | 95% (inactive) |
| Nc1c(Br)cc2c(c1Br)Cc1cc(Cl)ccc1-2 | 91.9% (inactive) |
| O=C1NN(C(=O)c2ccccc2)C(c2ccc(Cl)c(Cl)c2)=C/C1=C\c1ccccc1[N+](=O)[O-] | 30.8% [6.75 µM] (inactive) |
| CCOC(=O)c1ccc(NC(=O)CSC(N)=O)cc1 | 105% (inactive) |
| Clc1ccc(-c2cnc3c(-c4ccnc(N5CCNCC5)c4)cnn3c2)cc1 | -32% (active) |
| CN(C)N1C(=O)c2c(Cl)c(Cl)c(Cl)c(Cl)c2C1=O | 99% (inactive) |
| COc1cnc2c(c1)C(=O)c1c-2n(CCCN2CCNCC2)c(=O)c2cc(Cl)ccc12 | 66.3% (inactive) |
| Nc1c(C(=O)C[C@@H](N)CO)ccc2c1C(=O)CCO2 | 110% (inactive) |
| C=C1C(=O)O[C@H]2[C@H]1CC/C(COC(=O)NCc1ccc(Cn3c(=O)sn(CCCl)c3=O)cc1)=C\CC[C@@]1(C)O[C@@H]21 | 97.1% (inactive) |
| COc1cnc2c(c1)C(=O)c1c-2n(CCCN2CCN(C)CC2)c(=O)c2cc(Cl)ccc12 | 54.8% (inactive) |
| C[C@H](NC(=O)c1snnc1C1CC1)c1c(F)cccc1Cl | 100% (inactive) |
| CC(C)(C)c1ccc(OC(=O)Nc2ccccc2)cc1 | 103% (inactive) |
| Cc1ccncc1NC=O | 109% (inactive) |
| Nc1c(N)c2ccccc2c2ccccc12 | 104% (inactive) |
| O=C1/C(=C/c2cc(F)cc(F)c2)Cc2cc(F)cc(F)c21 | 90.5% (inactive) |
| CNC(=O)c1c(NC(=O)c2ccc(C(C)C)cc2)sc2c1CCC(=O)C2 | 19.1% (inactive) |
| COc1cc(-c2nc(-c3ccc(-c4nc5ccc(F)cc5[nH]4)cc3)no2)cc(OC)c1OC | 30.5% (inactive) |
| COc1cccc(-c2nc3sccn3c2-c2ccnc(NCCN3CCCN(C)S3(=O)=O)n2)c1 | 97.5% (inactive) |
